For 38 compounds, Potency and activity change, negative = inhibition results are on record in PubChem BioAssay (NCATS).

Several values for one entry are separate records, joined by “and”; a condition that tells them apart may be missing. Identical values can stand only once. Inconclusive results are not listed. A call without a number means that no potency is given here. A number with no mark means an inactive call. Activity calls are given as the source filed them. Calls come from the whole dose curve; as a rule, active = well fitted inhibition curve with a large enough effect; inconclusive = small, poorly fitted or top-dose-only effect; inactive = no such curve, though single readings can be large or run the other way.
Potency is the fitted concentration of half-maximal effect.

Sequence of Cytochrome P450 3A4 (Homo sapiens) (P08684 whole entry, looked up): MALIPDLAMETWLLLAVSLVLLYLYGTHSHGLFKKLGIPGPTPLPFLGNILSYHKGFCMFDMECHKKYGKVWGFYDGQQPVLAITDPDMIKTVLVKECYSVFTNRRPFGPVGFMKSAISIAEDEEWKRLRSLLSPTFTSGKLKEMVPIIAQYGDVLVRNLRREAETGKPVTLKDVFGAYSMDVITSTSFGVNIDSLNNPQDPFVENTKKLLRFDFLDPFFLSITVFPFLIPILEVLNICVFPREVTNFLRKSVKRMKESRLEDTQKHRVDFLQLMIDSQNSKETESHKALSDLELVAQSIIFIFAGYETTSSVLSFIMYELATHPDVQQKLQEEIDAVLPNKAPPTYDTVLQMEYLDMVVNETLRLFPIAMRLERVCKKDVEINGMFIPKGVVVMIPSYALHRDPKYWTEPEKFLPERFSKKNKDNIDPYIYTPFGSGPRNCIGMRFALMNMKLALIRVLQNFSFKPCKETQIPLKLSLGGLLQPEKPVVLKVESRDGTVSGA

The assay addresses Cytochrome P450 3A4 (Homo sapiens) (UniProt P08684). Briefly: qHTS Assay for Inhibitors and Substrates of Cytochrome P450 3A4 (AID 884). Note: nearly all actives have a fitted effect of over 50% in size. The settings on record: recombinant CYP3A4, Luciferin-PPXE luminescence; series mostly up to 57.1 µM. In a few lines:
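Luminescent readout of luciferin produced by CYP3A4 (20 nM) dealkylation of Luciferin-PPXE, 25 uM (its KM). NADPH-driven reaction ran 60 min at RT after 10 min compound preincubation; data scaled to 57 uM ketoconazole as 100% inhibition.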
For `Nc1nc2c(ncn2C2CC(O)C(CO)O2)c(=O)[nH]1` (stereo not drawn), the Potency entry was “inactive”. Same read-out and setting: the value for `CNC(=O)Oc1ccc2c(c1)[C@@]1(C)CCN(C)C1N2C` (stereo partly drawn) was “inactive”; that for `COc1ccc(/C=C/C(=O)c2cc(O)ccc2O)cc1` was “inactive”. As to `CC(=O)c1ccc(OC2C=CC(c3ccc(Cl)cc3)OC2CO)cc1` (stereo not drawn), the activity change, negative = inhibition was -21.5% [at 11.4 µM]. `COc1cc(OC)c2c(OC)c(-c3ccc4c(c3)OCO4)c(=O)oc2c1`: the Potency was 2.51 µM (active).

For the compound `COC(=O)NC(/C(C(=O)OC)=C(\C)NCc1ccccc1)c1ccc(Cl)cc1` (stereo not drawn), the activity change, negative = inhibition was -24.6% [at 11.4 µM]. Regarding `C[C@]12CCC3c4ccc(O)cc4CCC3C1CCC2OC(=O)CCC1CCCC1` (stereo partly drawn), the Potency entry is “inactive”. The same measure, in the same setting: the value for `Nc1ncnc2c1nc(Br)n2C1OC(CO)C(O)C1O` (stereo not drawn) was “inactive”; that for `CC1C(NC(=O)/C(=N/OC(C)(C)C(=O)O)c2csc(N)n2)C(=O)N1S(=O)(=O)O` (stereo not drawn) was “inactive”. In the case of `Cc1ccccc1OC1C=CC(C#Cc2ccc(Br)cc2)OC1CO` (stereo not drawn), the activity change, negative = inhibition is -26.7% [at 11.4 µM]. Take `Cc1onc(-c2c(Cl)cccc2Cl)c1C(=O)NC1C(=O)N2C1SC(C)(C)C2C(=O)O` (stereo not drawn): the Potency entry is “inactive”.

Consider `CC(=O)OCC1OC(C#Cc2ccc(C(C)(C)C)cc2)C=CC1OC(C)=O` (stereo not drawn), for which the activity change, negative = inhibition was -26.6% [at 11.4 µM]. Take `Nc1ncnc2c1[nH]c(=O)n2C1CC(O)C(CO)O1` (stereo not drawn): the Potency result is “inactive”. Same read-out and setting: the value for `COc1c2c(cc3occ(-c4ccc5c(c4)OCO5)c(=O)c13)OC(C)(C)C=C2` was 2.51 µM (active); that for `C#CCCCO/N=C1/C[C@@H](O)[C@@H](O)[C@@H]2[C@@H]3C(=O)N(C4CCCCC4)C(=O)[C@H]3CC[C@@H]12` was 3.16 µM (active); that for `NC(=O)c1cc[n+](CC2=C(C(=O)O)N3C(=O)C(NC(=O)C(c4ccccc4)S(=O)(=O)[O-])C3SC2)cc1` (stereo not drawn) was “inactive”. As to `COc1c(-c2coc3cc4c(cc3c2=O)CC(OC(C)=O)C(C)(C)O4)ccc2c1C=CC(C)(C)O2` (stereo not drawn), the Potency result is “inactive”. Still for that read-out and setting: the value for `C[C@@]12CCC(OC(=O)c3ccccc3)CC1CCc1ccccc12` (stereo partly drawn) was “inactive”; that for `COc1cc(O)c(C(=O)/C=C/c2ccc(O)c(OC)c2)c(OC)c1` was 7.94 µM (active); that for `COc1ccc(O[C@H]2C=C[C@@H](c3ccccc3)O[C@H]2CO/N=C(/C)CCC(=O)OC[C@@H]2O[C@H](c3ccccc3)C=C[C@@H]2Oc2ccc(OC)cc2)cc1` was 3.98 µM (active). Still for that read-out and setting: the value for `CC(=O)OCC(=O)[C@@]1(O)CCC2C3CCC4=CC(=O)CC[C@]4(C)C3C(=O)C[C@]21C` (stereo partly drawn) was “inactive”.

Take `COc1ccc(/C=C/C(=O)c2ccccc2O)cc1`: the activity change, negative = inhibition was -17.2% [at 11.4 µM].

Turning to `NC(N)=N/N=C\c1c(Cl)cccc1Cl`, the Potency entry was “inactive”. On the same count and under the same terms, the value for `O=C1C=CC(=C(c2ccc(O)cc2)c2ccc(O)cc2)C=C1` was 20 µM (active). Still for that read-out and setting: the value for `CC1CCC2C(C)(C)C3CC12CC[C@]3(C)O` (stereo partly drawn) was “inactive”; that for `NC(C(=O)O)C(O)C(=O)O` (stereo not drawn) was “inactive”.

For `CCOC(=O)OCC1OC(c2ccc(C(C)=O)cc2)C=CC1Oc1ccc(-c2ccccc2)cc1` (stereo not drawn), the activity change, negative = inhibition was -27.8% [at 11.4 µM]. Turning to `CC1(C)C(=O)C=C[C@@]2(C)C1C=C[C@@]1(C)C2CC[C@@]2(C)C(c3ccoc3)OC(=O)C3OC312` (stereo partly drawn), the Potency was 7.94 µM (active).

On to `C=CC(C1=CC(=O)C(OC)=CC1=O)c1ccc(OC)cc1` (stereo not drawn), for which the Potency is 25.1 µM (active). On to `CCOC(=O)OCC1OC(c2ccccc2)C=CC1OC(=O)OCC` (stereo not drawn), for which the activity change, negative = inhibition is -18.7% [at 11.4 µM]. Still for that read-out and setting: the value for `CCOC(=O)OCC1OC(C#Cc2ccc(C(C)(C)C)cc2)C=CC1OC(=O)OCC` (stereo not drawn) was -12.4% [at 11.4 µM]. As to `CCc1cc2c(nc1CC)CCN(CC/C(C)=N/O[C@@H](C)c1cn([C@H](CO)Cc3ccccc3)nn1)C2`, the Potency is 3.16 µM (active) and 3.98 µM (active).

For the compound `CC1O[C@@H](O[C@@H]2C(O)C[C@H](O[C@@H]3C(O)C[C@@H](OC4CC[C@@]5(C)C6CC[C@]7(C)C(C8=CC(=O)OC8)CC[C@@]7(O)C6CC[C@@H]5C4)OC3C)OC2C)CC(O)[C@H]1O` (stereo partly drawn), the Potency result is “inactive”. For the compound `C=CCCCCCCCCCCCC(O)CC(O)COC(C)=O` (stereo not drawn) (tested in a mixture with another compound), the Potency result is “inactive”.

On to `CC(=O)c1ccc[nH]1`, for which the Potency entry is “inactive”. Take `CCOC(=O)OCC1OC(c2ccccc2)C=CC1Oc1ccc(F)cc1C` (stereo not drawn): the activity change, negative = inhibition was -28.9% [at 11.4 µM]. Regarding `CSCCC(NC=O)C(=O)NC(CC(C)C)C(=O)NC(Cc1ccccc1)C(=O)O` (stereo not drawn), the Potency result was “inactive”.

On to `COc1ccc(COC(=O)N/N=C2/C[C@@H](O)[C@@H](O)[C@@H]3[C@@H]4C(=O)N(c5cccc(Oc6ccccc6)c5)C(=O)[C@H]4CC[C@H]23)cc1`, for which the Potency was 3.16 µM (active).
